Reference: the supplement of paper PMC10849652
About 7,900 targets were measured; listed, in parts, are those with a hit and a random draw of the rest. About 0.6% of all pairs of compound and target were hits.

Compound: COC1=CC=C(C=C1)CN2C=CC3=C2C=C(C=C3)C(=O)NO
Assay: log2 fold change, soluble protein after heating vs DMSO (PISA); higher = thermal stabilisation; K562 cells, 10 uM, 30 min; active = over 0.2 and 3.5 SD of the protein, either way, in both replicates (recomputed)
Summary of the method: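 Soluble protein was quantified by TMTpro 16plex LC-MS/MS after channel sums were equalised. It was obtained as the supernatant after 21,000xg for 90 min from pooled aliquots of K562 cells (2×10^6 cells/mL, 10 μM compound, 30 min) heated for 3 min across 48°C-58°C and extracted in PBS with 0.5% NP-40 at 4°C. Thermal stability values are relative to control samples and come from duplicates. They are given as log2 fold changes.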

UniProt Q9BXW9, sequence (Q9BXW9 whole entry, looked up): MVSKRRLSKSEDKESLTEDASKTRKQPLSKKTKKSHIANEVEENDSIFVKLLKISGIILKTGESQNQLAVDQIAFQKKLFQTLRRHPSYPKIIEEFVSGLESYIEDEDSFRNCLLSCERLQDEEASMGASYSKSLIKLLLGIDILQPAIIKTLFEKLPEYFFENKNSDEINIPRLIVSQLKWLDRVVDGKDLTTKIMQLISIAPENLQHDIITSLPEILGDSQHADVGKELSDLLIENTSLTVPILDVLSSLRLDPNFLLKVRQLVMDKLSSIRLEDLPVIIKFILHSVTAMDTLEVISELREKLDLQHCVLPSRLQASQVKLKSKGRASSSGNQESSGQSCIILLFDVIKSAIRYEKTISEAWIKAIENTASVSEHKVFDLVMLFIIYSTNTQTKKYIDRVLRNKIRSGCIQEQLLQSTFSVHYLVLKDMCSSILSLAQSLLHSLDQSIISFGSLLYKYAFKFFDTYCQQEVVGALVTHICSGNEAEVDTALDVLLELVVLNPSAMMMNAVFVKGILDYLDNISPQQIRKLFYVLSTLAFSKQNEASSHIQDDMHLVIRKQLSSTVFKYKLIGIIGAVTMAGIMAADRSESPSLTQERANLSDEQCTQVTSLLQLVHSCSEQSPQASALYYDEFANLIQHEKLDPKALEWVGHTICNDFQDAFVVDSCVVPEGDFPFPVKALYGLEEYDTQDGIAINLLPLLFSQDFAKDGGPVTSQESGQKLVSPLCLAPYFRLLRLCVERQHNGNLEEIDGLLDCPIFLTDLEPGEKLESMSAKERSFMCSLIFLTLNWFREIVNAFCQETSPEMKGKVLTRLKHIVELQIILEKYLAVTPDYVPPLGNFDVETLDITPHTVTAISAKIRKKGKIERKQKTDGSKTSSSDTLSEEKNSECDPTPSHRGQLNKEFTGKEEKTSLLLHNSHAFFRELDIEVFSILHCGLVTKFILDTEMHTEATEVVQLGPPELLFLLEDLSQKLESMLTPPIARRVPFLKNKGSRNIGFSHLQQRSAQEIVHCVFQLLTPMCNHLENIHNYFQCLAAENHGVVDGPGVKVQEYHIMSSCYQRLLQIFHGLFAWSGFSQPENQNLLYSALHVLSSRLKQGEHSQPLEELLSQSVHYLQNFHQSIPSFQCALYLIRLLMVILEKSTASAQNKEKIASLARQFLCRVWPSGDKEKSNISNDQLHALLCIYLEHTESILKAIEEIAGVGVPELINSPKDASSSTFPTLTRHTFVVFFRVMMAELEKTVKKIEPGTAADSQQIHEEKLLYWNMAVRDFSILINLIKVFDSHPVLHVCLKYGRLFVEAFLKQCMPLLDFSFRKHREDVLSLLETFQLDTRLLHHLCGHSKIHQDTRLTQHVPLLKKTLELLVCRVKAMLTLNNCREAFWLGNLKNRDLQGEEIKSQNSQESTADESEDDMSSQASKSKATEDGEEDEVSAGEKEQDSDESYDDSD
UniProt O14929, sequence (O14929 whole entry, looked up): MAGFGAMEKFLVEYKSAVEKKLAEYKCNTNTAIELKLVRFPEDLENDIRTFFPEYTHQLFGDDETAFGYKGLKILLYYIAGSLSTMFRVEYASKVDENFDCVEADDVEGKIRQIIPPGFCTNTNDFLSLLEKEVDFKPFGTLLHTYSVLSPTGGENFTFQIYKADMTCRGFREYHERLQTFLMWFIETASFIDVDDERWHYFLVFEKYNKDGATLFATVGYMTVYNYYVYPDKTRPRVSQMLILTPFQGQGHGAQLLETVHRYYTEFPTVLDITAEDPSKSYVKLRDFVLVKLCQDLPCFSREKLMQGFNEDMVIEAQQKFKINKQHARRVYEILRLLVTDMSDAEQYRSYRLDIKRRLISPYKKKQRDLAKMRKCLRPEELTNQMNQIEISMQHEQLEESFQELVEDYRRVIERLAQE
UniProt P00367, sequence (P00367 whole entry, looked up): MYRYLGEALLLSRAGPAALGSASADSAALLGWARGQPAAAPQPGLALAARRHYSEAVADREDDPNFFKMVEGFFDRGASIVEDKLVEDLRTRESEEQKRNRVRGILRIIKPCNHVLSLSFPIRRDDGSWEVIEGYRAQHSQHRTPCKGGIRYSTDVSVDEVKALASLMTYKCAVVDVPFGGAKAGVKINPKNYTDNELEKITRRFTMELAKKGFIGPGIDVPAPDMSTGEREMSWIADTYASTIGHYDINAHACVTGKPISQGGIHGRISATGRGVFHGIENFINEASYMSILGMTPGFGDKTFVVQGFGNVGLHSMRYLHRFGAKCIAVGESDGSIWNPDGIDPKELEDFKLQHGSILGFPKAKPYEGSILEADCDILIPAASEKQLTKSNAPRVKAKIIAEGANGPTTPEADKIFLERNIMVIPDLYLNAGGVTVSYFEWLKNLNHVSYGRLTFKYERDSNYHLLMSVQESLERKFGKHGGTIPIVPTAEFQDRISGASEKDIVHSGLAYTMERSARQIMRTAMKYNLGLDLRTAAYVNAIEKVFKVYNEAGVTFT
UniProt Q658Y4, sequence (Q658Y4 whole entry, looked up): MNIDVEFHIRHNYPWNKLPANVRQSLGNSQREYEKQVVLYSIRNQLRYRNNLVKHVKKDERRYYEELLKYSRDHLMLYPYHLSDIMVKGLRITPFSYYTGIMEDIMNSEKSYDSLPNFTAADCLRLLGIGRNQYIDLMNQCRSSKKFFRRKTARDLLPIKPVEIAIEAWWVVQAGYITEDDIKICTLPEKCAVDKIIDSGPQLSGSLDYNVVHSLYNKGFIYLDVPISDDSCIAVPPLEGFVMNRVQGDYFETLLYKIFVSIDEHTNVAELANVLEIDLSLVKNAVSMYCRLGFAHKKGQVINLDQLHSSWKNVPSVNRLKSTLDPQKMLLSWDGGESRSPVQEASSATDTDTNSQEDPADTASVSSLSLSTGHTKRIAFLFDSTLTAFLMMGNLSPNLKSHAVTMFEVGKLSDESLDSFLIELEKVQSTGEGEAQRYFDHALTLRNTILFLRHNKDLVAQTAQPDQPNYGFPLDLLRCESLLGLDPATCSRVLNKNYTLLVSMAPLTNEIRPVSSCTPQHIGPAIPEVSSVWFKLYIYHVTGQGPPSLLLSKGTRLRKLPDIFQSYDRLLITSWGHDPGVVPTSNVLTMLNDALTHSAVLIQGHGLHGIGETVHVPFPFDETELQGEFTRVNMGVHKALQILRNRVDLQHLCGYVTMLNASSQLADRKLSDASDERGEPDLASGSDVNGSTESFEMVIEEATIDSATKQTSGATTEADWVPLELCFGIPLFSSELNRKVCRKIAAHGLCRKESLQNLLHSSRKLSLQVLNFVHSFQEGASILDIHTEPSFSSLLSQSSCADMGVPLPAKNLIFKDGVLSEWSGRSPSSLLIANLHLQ
UniProt P55795, sequence (P55795 whole entry, looked up): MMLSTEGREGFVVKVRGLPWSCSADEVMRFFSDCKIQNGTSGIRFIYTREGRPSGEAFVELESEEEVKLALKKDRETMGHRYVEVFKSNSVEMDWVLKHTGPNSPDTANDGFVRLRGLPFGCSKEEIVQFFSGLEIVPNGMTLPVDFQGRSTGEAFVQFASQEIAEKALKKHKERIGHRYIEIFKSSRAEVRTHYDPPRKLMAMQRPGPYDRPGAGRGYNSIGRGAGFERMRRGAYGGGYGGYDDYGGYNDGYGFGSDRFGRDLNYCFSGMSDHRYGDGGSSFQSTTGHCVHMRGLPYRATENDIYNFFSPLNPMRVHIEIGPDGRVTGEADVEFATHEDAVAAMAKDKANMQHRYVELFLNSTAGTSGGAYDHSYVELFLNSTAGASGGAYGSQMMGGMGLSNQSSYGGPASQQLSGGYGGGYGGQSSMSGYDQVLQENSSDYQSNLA
UniProt P46976, sequence (P46976 whole entry, looked up): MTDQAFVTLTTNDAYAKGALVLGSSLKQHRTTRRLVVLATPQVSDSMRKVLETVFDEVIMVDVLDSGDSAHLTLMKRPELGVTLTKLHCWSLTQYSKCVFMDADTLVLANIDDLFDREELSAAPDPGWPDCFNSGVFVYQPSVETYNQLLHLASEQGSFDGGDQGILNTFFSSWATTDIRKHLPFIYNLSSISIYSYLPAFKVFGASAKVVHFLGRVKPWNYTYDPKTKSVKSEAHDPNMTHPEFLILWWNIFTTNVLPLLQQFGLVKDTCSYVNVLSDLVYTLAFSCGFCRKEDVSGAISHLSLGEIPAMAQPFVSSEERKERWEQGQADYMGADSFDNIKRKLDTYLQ
UniProt Q96HJ9, sequence (Q96HJ9 whole entry, looked up): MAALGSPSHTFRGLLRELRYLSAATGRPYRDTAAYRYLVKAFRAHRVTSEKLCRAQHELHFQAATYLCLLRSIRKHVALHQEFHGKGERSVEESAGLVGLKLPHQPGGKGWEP
UniProt P52655, sequence (P52655 whole entry, looked up): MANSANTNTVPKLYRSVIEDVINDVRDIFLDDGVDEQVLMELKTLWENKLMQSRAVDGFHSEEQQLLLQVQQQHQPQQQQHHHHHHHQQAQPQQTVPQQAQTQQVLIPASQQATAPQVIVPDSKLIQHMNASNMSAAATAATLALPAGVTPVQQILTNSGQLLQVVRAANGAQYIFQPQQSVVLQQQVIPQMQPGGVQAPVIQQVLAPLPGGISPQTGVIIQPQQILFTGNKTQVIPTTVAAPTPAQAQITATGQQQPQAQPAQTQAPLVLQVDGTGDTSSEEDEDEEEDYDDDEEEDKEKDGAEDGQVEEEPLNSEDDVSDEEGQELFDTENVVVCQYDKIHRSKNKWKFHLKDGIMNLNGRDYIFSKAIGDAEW
UniProt P02008, sequence (P02008 whole entry, looked up): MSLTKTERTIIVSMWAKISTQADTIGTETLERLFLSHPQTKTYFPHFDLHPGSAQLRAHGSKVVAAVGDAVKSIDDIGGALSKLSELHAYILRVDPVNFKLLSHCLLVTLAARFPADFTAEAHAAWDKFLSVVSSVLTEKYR
UniProt P60520, sequence (P60520 whole entry, looked up): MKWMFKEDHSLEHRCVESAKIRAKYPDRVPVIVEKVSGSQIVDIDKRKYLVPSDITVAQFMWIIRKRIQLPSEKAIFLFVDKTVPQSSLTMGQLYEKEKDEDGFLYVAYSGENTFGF
UniProt P69905, sequence (P69905 whole entry, looked up): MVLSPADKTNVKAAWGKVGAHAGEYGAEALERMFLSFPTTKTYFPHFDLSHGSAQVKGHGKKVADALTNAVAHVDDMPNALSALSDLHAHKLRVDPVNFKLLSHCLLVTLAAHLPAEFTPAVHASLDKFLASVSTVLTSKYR

log2 fold change, active:
HMOX2 (UniProt P30519) 0.444

log2 fold change, inactive:
HECTD1 (UniProt Q9ULT8) -0.039, FMC1 (UniProt Q96HJ9) 0.068, GABARAPL2 (UniProt P60520) 0.185, HOMER1 (UniProt Q86YM7) 0.168, H2AZ1 (UniProt P0C0S5) 0.05, GOLGB1 isoform 2 (UniProt Q14789) -0.16, GLCCI1 (UniProt Q86VQ1) 0.009, GUSB (UniProt P08236) -0.063, H2AFX (UniProt P16104) -0.06, HSPA8 (UniProt E9PK54) 0.011, HBA1 (UniProt P69905) -0.037, FKBP7 (UniProt Q9Y680) -0.152, GYG1 (UniProt P46976) 0.08, HNRNPH1 (UniProt P31943) 0.069, HBZ (UniProt P02008) 0.012, GALC (UniProt P54803) 0.007, FUCA2 (UniProt Q9BTY2) -0.094, GEMIN2 (UniProt O14893) -0.099, FANCD2 isoform 1 (UniProt Q9BXW9) 0.054, GNAS (UniProt Q5JWF2) -0.048, HSD17B12 (UniProt Q53GQ0) 0.069, HAT1 (UniProt O14929) 0.14, GLS (UniProt O94925) 0.009, HP1BP3 (UniProt Q5SSJ5) 0.041, FARS2 (UniProt O95363) -0.171, HNRNPH2 (UniProt P55795) 0.003, GEMIN5 (UniProt Q8TEQ6) 0.017, FNTB (UniProt P49356) 0.088, GTF2A1 (UniProt P52655) -0.102, FAM91A1 (UniProt Q658Y4) -0.081, HBQ1 (UniProt P09105) -0.034, GGT7 (UniProt Q9UJ14) 0.044, GLUD1 (UniProt P00367) -0.012
